The record followed here is PubChem BioAssay (NCI).

About 83,000 compounds went through this panel and 20% of them were active in at least one assay; those are over-represented in the sample as a whole.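 Note: values are percent growth. 100 is the growth of untreated cells, values between 100 and 0 indicate rising inhibition; between -100 and 0 indicates cell death.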 Activity calls are given as the source filed them.

In the assay the test system is IGROV1 ovarian. The assay is described as follows: NCI-60 one-dose screen, 48 h (100 = growth as untreated, 0 = no growth, -100 = all killed). The note with it: 10 µM unless noted. The procedure: Growth inhibition of the IGROV1 human tumor cell line is measured as a screen for anti-cancer activity. Cells are grown in 96 well plates and exposed to the test compound for 48 hours. Compounds are tested at a single concentration, which is 10^-5 M for most compounds. The reported endpoint is percent growth (GI% or GIPRCNT), where numbers from 0 - 100% represent growth inhibition, and numbers from -100% - 0 represent cell death. For example, a value of 40 represents 60% growth inhibition. A value of 0 means no net growth occurred over the course of the experiment. A value of -40 indicates 40% of cells at the beginning of the experiment died by the end of the experiment. A value of -100 means all cells are dead at the end of the experiment.
NCI-60 Human Tumor Cell Lines Screen was performed using the standard one-dose NCI protocol, which is described in more detail at https://dtp.cancer.gov/discovery_development/nci-60/default.htm.
Compounds with GIPRCNT values below 10 were considered active. Activity score was based on GIPRCNT using the following formula: […]
Score is 0 for GIPRCNT values of 100 or above, 50 for GIPRCNT values of 0, and 100 for GIPRCNT values of -100.
As to `CCOC(=O)N1CCC(N=C2CSc3nnc(-c4cc(C(F)(F)F)cc(C(F)(F)F)c4)n3N2)CC1`, the growth was 44.1% (inactive). As to `COc1cc(C(=O)c2cc3c(cc2C)OCO3)cc(OC)c1OC`, the growth is 25.1% (inactive).

With `Clc1ccc2[nH]cc(-c3cncn3CCc3ccccc3)c2c1`, the growth is 69.3% (inactive).

For `CCOc1cc(/C=C/C(=O)CC(=O)/C=C/c2ccc(OC(=O)CNc3nc4ccc(OC)cc4s3)c(OCC)c2)ccc1OC(=O)CNc1nc2ccc(OC)cc2s1`, the growth is -26.5% (active). In the case of `Nc1ccc2c(c1)C(=O)c1cc(Cl)c(Cl)cc1-2`, the growth was 94.6% (inactive). On to `O=C1CSC(c2ccccc2O)N1c1nnc(Cn2ccnc2)o1` (stereo not given), for which the growth is 67.7% (inactive).

For the molecule `N#CC1c2ccccc2C=CN1C(=O)N(c1ccccc1)c1ccccc1` (stereo not given), the growth is 13.5% (inactive). For `C#C[C@]1(O)CCC2C3CCc4cc(O)ccc4C3CC[C@@]21C` (stereo not given in full), the growth was 55.2% (inactive).

Regarding `CCN(CC)CCNCC(=O)Oc1ccc(/C=C/C(=O)CC(=O)/C=C/c2ccc(OC(=O)CNCCN(CC)CC)c(OC)c2)cc1OC`, the growth is -24.5% (active). Next, `COc1cc(/C=C/C(=O)CC(=O)/C=C/c2ccc(OC(=O)C3C4CC5CC(C4)CC3C5)c(OC)c2)ccc1OC(=O)C1C2CC3CC(C2)CC1C3` (stereo not given): 33.3% (inactive); `Cc1cc2c(cc1C)[n+](Cc1ccc3ccccc3c1)cn2Cc1ccc2ccccc2c1`: -84.9% (active); `COc1cc(/C=C/C(=O)c2c(C)n([O-])c3ccc(Cl)cc3[n+]2=O)cc(OC)c1OC`: -62.2% (active).

With `CC[N+](CCCCCCCCCC[N+](CC)(c1ccccn1)c1ccccn1)(c1ccccn1)c1ccccn1`, the growth is -35.2% (active). Next, `C=C1CC[C@@H]2[C@](C)(COC(C)=O)[C@H](OC(C)=O)CC[C@@]2(C)[C@@H]1CC(NCc1ccccc1)C1=CCOC1=O` (stereo not given in full): 62.9% (inactive); `COc1ccc(/C=C2/SC(=Nc3c(C)nn(-c4ccccc4)c3N)NC2=O)cc1`: 27.2% (inactive); `COc1cc(-c2nnc(-c3nc(-c4cc(OC)c(OC)c(OC)c4)n4ccccc34)o2)ccc1N`: 56.4% (inactive).

In the case of `Cc1c2oc3c(C)ccc(C(=O)OC(C)C4NC(=O)C(C(C)C)N(C)C(=O)CN(C)C(=O)C5CCCN5C(=O)C(C(C)C)NC4=O)c3nc-2c(C(=O)OC(C)C2NC(=O)C(C(C)C)N(C)C(=O)CN(C)C(=O)C3CCCN3C(=O)C(C(C)C)NC2=O)c(N)c1=O` (stereo not given), the growth was 7.56% (active). Next, `O=C1/C(=C/c2ccc(F)cc2)Cc2ccccc21`: 105% (inactive). To `CC(NNC(=S)N1CCCCCC1)c1ccc2ccccc2n1` (stereo not given) belongs 19.3% (inactive). For the molecule `COC(=O)[C@H]1[C@H]2C[C@@H]3c4[nH]c5cc(OC)ccc5c4CCN3C[C@H]2C[C@@H](OC(=O)/C=C/c2cc(OC)c(OC)c(OC)c2)[C@@H]1OC`, the growth was 38.4% (inactive). Take `COC(=O)CC1=C(c2ccc([N+](=O)[O-])cc2)CCC1=O`: the growth is 127% (inactive). As to `O=C(O)C1C(c2ccccc2)c2ccccc2C(O)C1CO` (stereo not given), the growth was 118% (inactive). To `COc1ccc(C2=NN(C(N)=S)C(c3ccc4c(c3)OCO4)C2)cc1` (stereo not given) belongs -22% (active); to `COc1ccc(OC)c(CCn2cncc2-c2c[nH]c3cc(Br)ccc23)c1`, 47.9% (inactive). To `COc1ccc(NS(=O)(=O)N2CCCCC2)cc1` belongs 110% (inactive); to `CC(C)Sc1nc(Cl)c(C#N)c(-c2ccc(F)cc2)n1`, 103% (inactive). Next, `Cc1ccc2nc3c(n2c1)C(=O)C(=O)c1ccccc1-3`: -49.1% (active); `Cc1sc2nc(NCCc3cccs3)[nH]c(=O)c2c1C`: 101% (inactive). With `COc1cccc(/C=N/Nc2nc3ccccc3s2)c1OC`, the growth is 81.9% (inactive). To `Cc1cc(C)cc(S(=O)(=O)n2ccc(-c3ccc4c(c3)CCC(C)(C)O4)n2)c1` belongs 105% (inactive). To `COc1cc(C2CC(C3C(=O)N(C)C(=O)N(C)C3=O)=NN2c2cc(Cl)cc(Cl)c2)cc(OC)c1OC` (stereo not given) belongs 102% (inactive); to `O=C1CNc2cc(Cl)ccc2N1`, 103% (inactive); to `CCSc1nc(-c2ccc(F)cc2)c(C#N)c(=O)[nH]1`, 107% (inactive). Next, `CC(=O)N1N=C(c2ccc(Nc3nc(NCCO)nc(NCCO)n3)cc2)CC1c1ccc(Cl)cc1` (stereo not given): 99.4% (inactive); `COc1ccc(-c2nnc3c4[nH]cnc4ncn23)c(OC)c1`: 45.8% (inactive).

As for `COC(=O)[C@H](Cc1cn(C)cn1)NC(=O)[C@H](Cc1ccccc1)NC(=O)Nc1cc(C(F)(F)F)cc(C(F)(F)F)c1`, the growth is -56.3% [100 µM] (active). Next, `COC(=O)Nc1ccc2ccc3c(NC(=O)OC)ccc4ccc1c2c43` (tested in a mixture with another compound): 51.1% (inactive).

`Cc1nn(-c2ccccc2)c2nc(N)c(C3=NCCO3)nc12`: the growth is 94.4% (inactive).

As for `CCOC(=O)CNC(=O)C1(NC(=O)CNC(=O)OCc2ccccc2)CCCC1`, the growth is 117% (inactive).

`C/C(=C\CCc1ccoc1)CC/C=C(\C)CCCN1CCSCC1`: the growth was 93.7% (inactive).
